The values that follow come from PubChem BioAssay (EPA / NIEHS).

Calls of active or inactive are those of the source. How the source made its calls: active means hit-call score of the fitted dose curve at least 0.9, where 1 is the maximum; inactive means score below 0.9.

This experiment is described as follows: CCTE_Simmons_MITO_max_resp_rate: CCTE's HepG2 Seahorse XF Respirometric Screening Assay at Maximal Respiratory State [uncoupled], Simmons Lab (AID 2284002). To be noted: actives raise or lower the signal. In outline: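 HepG2 oxygen consumption measured on Seahorse XF after FCCP uncoupling, following test compound injection; 7 concentrations from 125 nM to 100 uM final. Readings every 6 min over 72 min, three biological replicates; bidirectional fit versus DMSO.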
As for `O=C(O)Cc1cc(I)c(Oc2ccc(O)c(I)c2)c(I)c1`, the AC50 is 50 µM (active). For the molecule `CCCCOC(=O)c1ccc(O)cc1`, the AC50 was 50 µM (active).

Turning to `Cc1c2ccccc2c(C)c2c1ccc1ccccc12`, the half-maximal activity concentration (AC50) is 26.1 µM (active). Regarding `CC(C)(C)c1csc(-c2cc3cc(OCc4ccccc4CC(=O)O)ccc3o2)n1`, the AC50 was 4.72 µM (active). Still for that read-out and setting: the value for `CC1(C)NC(=O)N(c2ccc([N+](=O)[O-])c(C(F)(F)F)c2)C1=O` was 33.8 µM (active). On the same count and under the same terms, the value for `NCc1cccc(C2CCN(C(=O)c3ccc(C#Cc4ccccc4F)o3)CC2)c1` was 61.4 µM (active). Turning to `OC12N=C(c3ccccc3)SC1Cc1cc(Cl)ccc12` (stereo not given), the outcome was inactive. As to `O=C1CCC(C2CCCCC2)CC1`, the molecule was called inactive. Still for that read-out and setting: the value for `CCCCCCCCCCCO` was “inactive”. `CC(=O)N1CCN(c2ccc(OC[C@H]3CO[C@](Cn4ccnc4)(c4ccc(Cl)cc4Cl)O3)cc2)CC1`: the AC50 was 12.7 µM (active). On the same count and under the same terms, the value for `CC(C)(c1cc(Br)c(O)c(Br)c1)c1cc(Br)c(O)c(Br)c1` was 6.61 µM (active); that for `CN(C)c1ccc(C(=C2C=CC(=[N+](C)C)C=C2)c2ccc(N(C)C)cc2)cc1` was 41.6 µM (active).

Turning to `Cc1cc2c(cc1C(F)(F)F)N(C(=O)Nc1ccc(Oc3cccnc3C)nc1)CC2`, the half-maximal activity concentration (AC50) is 10.9 µM (active). On the same count and under the same terms, the value for `CCCCCCCCCCCC[N+](C)(C)C` was 37.8 µM (active); that for `CCN(Cc1cccnc1)C(=O)c1cccc(Cl)c1[C@]1(C)C(=O)N(Cc2ccc(OC)cc2OC)c2ccc(Cl)cc21` was 2.17 µM (active); that for `Cc1cc(F)ccc1-c1cc(N2CC[C@@H](O)[C@H]2CO)ncc1N(C)C(=O)C(C)(C)c1cc(C(F)(F)F)cc(C(F)(F)F)c1` was 36.7 µM (active). `CN1C(=O)N(c2ccccc2Br)Cc2cnc(Nc3ccc4c(c3)OCC(CO)O4)nc21` (stereo not given): the AC50 is 50 µM (active).

For the molecule `CCCCCCCCCC(=O)O`, the molecule was called inactive.

Consider `CN(C)C(=O)C1(N2CCCCC2)CCN(CC[C@@]2(c3ccc(Cl)c(Cl)c3)CN(C(=O)c3ccccc3)CCO2)CC1`, for which the result was inactive. For the molecule `CC(C)(O)c1ccc(CNC(=O)c2cccnc2Oc2ccc3nonc3c2)cc1`, the molecule was called inactive.

In the case of `O=C1c2ccccc2C(=O)N1CCc1noc(-c2ccc(CN3CCCCCC3)s2)n1`, the AC50 was 39.8 µM (active). For `C[C@]12CC[C@@H]3c4ccc(O)cc4CC[C@H]3[C@@H]1CC[C@H]2O`, the molecule was called inactive. As to `CC/C(=C(/CC)c1ccc(O)cc1)c1ccc(O)cc1`, the concentration at half-maximal activity (AC50) was 11.3 µM (active). The same measure, in the same setting: the value for `CCCCCCCCOC(=O)c1cc(O)c(O)c(O)c1` was 11.5 µM (active); that for `NC(=O)c1nc(-c2cccc(-c3cc(F)ccc3OCC(F)(F)C(F)(F)F)c2)n[nH]1` was 6.36 µM (active).
